This passage reports growth results from PubChem BioAssay (NCI).

Compounds without any hit were thinned out: in the full panel of roughly 83,000, 20% have a hit.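 Plates (96-well) were seeded with cells, treated with compound at one concentration, and incubated for 48 hours before percent growth was determined.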 Values without a mark were called inactive. Calls of active or inactive are those of the source. The calls were made as follows: active = growth percent below 10; inactive = the rest.

Common to all, as to assay: NCI-60 one-dose screen, 48 h (100 = growth as untreated, 0 = no growth, -100 = all killed)
What all share (conditions): 10 µM unless noted

Assay [1] relates to DU-145 prostate.
Assay [2] deals with K-562 leukemia.
For assay [3], the system named is MALME-3M melanoma.
The subject of assay [4] is MDA-MB-231 breast.
The test system of assay [5] is RXF 393 renal.
Assay [6] concerns SF-268 CNS.
The test system of assay [7] is SF-295 CNS.
The test system of assay [8] is SF-539 CNS.
The test system of assay [9] is UACC-257 melanoma.
For assay [10], the system named is M14 melanoma.
For assay [11], the system named is HCT-15 colon.
Assay [12] relates to HT29 colon.
In assay [13] the test system is SNB-75 CNS.
Assay [14] has as its system SNB-19 CNS.
Assay [15] concerns U251 CNS.
In assay [16] the test system is PC-3 prostate.
Assay [17] concerns SK-MEL-5 melanoma.
The subject of assay [18] is UACC-62 melanoma.
For assay [19], the system named is LOX IMVI melanoma.
The subject of assay [20] is SK-MEL-28 melanoma.

As to `COc1cccc(/C=N\Nc2ccc([N+](=O)[O-])cn2)c1O`, the growth in assay [1] was 51.6%; in [2] it was 44.1%; in [3] it was 60.9%; in assay [4], 42.4%; in assay [5] it was 72.8%; in assay [6], 37.1%. For the same molecule, the growth was 3.86% (active) in [7]; 50.6% in [8]; 16.2% in assay [9]; 38.8% in assay [10]; 29.7% in assay [11]; 99.1% in assay [12]. The growth in assay [13] was 83.1%; in assay [14], 50.9%; in assay [15], 21.7%; in assay [16] it was 97.5%; in [17], 49.8%; in [18], 54.7%. For the same molecule, the results for the growth in [19] and in [20] were 36.9% and 83.5%, respectively.

Turning to `COc1ccc(C2=NNC(c3ccc(Oc4nc5c(c(=O)n(C)c(=O)n5C)n4C)c(OC)c3)C2)cc1` (stereo not given), the growth was 109% in assay [1]; 112% in assay [2]; 103% in [3]; 93.3% in assay [4]; 87.5% in assay [5]; 93.4% in assay [6]. Also, the growth in assay [7] is 88.9%; in assay [8] it was 97.8%; in [9], 97.8%; in [10], 96.9%; in [11], 93.8%; in [12], 95.5%. The growth in assay [13] is 78.7%; in [14] it was 87.6%; in assay [15], 83.2%; in assay [16], 101%; in assay [17], 85.3%; in assay [18], 81.2%. For the same molecule, the growth in assay [19] was 91.4%; in assay [20] it was 97.1%.

On to `COc1ccc2nc(C)cc(Sc3nc4ccccc4s3)c2c1`, for which the growth in assay [1] was 37.3%; in [2], 4.93% (active); in assay [3] it was 25.7%; in [4], 27.9%; in [5], -16.5% (active); in assay [6], 42.7%. Besides, the growth is 82.5% in assay [7]; 55.4% in assay [8]; 49% in assay [9]; 65.5% in assay [10]; 29.2% in [11]; 26.2% in [12]. Further, the growth in [13] was 46.4%; in assay [14], 62%; in assay [15], 39.6%; in assay [16] it was 52.9%; in assay [17], 35.2%; in assay [18], 47.3%. Also, the growth in assay [19] is 29.4%; in assay [20] it was 62.7%.

`CCCCOc1nc2ccccc2cc1/C=C/c1cc(/C=C/c2cc3ccccc3nc2OCCCC)n(-c2ccccc2)n1`: the growth in [1] was 113%; in assay [2] it was 99%; in assay [3], 104%; in assay [4] it was 103%; in assay [5] it was 106%; in assay [6] it was 107%. Moreover, the growth in assay [7] is 114%; in [8], 110%; in assay [9], 96.4%; in assay [10] it was 99.7%; in assay [11], 116%; in assay [12] it was 93.5%. Also, the growth is 82.5% in [13]; 97.3% in assay [14]; 99% in assay [15]; 93.1% in [16]; 101% in assay [17]; 81.3% in assay [18]. Moreover, the figures for the growth in assay [19] and in assay [20] were 95.9% and 114%, respectively.

With `CC(C)(C)[Si](C)(C)OC1[C@@H](O[Si](C)(C)C(C)(C)C)[C@@H](CNC(=O)NC(=O)NC(=O)CCl)O[C@H]1n1cnc2c(NC(=O)Nc3ccccc3)ncnc21` (stereo not given in full), the growth was 87.5% in assay [1]; 47.1% in assay [2]; -78.7% (active) in assay [3]; -28.3% (active) in [4]; 21.9% in assay [5]; 47.1% in assay [6]. In addition, the growth was -20.6% (active) in assay [7]; 82.7% in assay [8]; 97.8% in assay [9]; 64.7% in [10]; 79% in assay [11]; -11.4% (active) in assay [12]. The growth in [13] is 80.2%; in assay [14], 99.5%; in assay [15] it was 29.7%; in [16], 11.3%; in assay [17] it was 86.6%; in assay [18] it was 87.7%. The growth in [19] is -74.5% (active); in assay [20] it was 105%.

For the molecule `OC(CCCCCCCCC(O)CN1CCc2ccccc2C1)CN1CCc2ccccc2C1` (stereo not given), the growth in [1] was 108%; in [2], 97.3%; in assay [3], 97.5%; in assay [4] it was 98%; in assay [5], 110%; in assay [6], 102%. For the same molecule, the growth in [7] was 83.2%; in assay [8] it was 101%; in assay [9], 98.5%; in assay [10] it was 109%; in assay [11], 95.1%; in [12] it was 114%. The growth was 95.4% in assay [13]; 105% in [14]; 101% in assay [15]; 98.9% in assay [16]; 95.2% in assay [17]; 101% in [18]. In addition, the results for the growth in assay [19] and in [20] were 96.4% and 108%, respectively.

For `NC(CCC(=O)NC(CS)C(=O)NCC(=O)O)C(=O)O` (stereo not given), the growth in [1] was 112%; in assay [2], 84.2%; in assay [3] it was 122%; in [4] it was 117%; in assay [5] it was -24.6% (active); in [6], 103%. The growth in [7] is 104%; in [8], 105%; in [9], 101%; in assay [10], 108%; in assay [11] it was 101%; in assay [12], 106%. The growth in assay [13] is 95.6%; in assay [14], 99%; in [15], 106%; in [16], 81.5%; in [17], 102%; in assay [18], 96.7%. For the same molecule, the growth in [19] is 104%; in assay [20], 116%.
